Data on 8 compounds can be found in PubChem BioAssay (NCI).

Compounds without any hit were thinned out: in the full panel of roughly 83,000, 20% have a hit.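 Compound tested at a single concentration for 48 hours in 96-well plates; a percent growth value below 10 was scored as active.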 A number with no mark means an inactive call. Active and inactive are the calls of the source.

Common to all, as to assay: NCI-60 one-dose screen, 48 h (100 = growth as untreated, 0 = no growth, -100 = all killed)
Conditions in all cases: 10 µM unless noted

Experiment [1] deals with HCT-15 colon.
The subject of experiment [2] is HT29 colon.
Experiment [3] deals with SNB-75 CNS.
The subject of experiment [4] is SNB-19 CNS.
Experiment [5] has as its system PC-3 prostate.
The subject of experiment [6] is SK-MEL-5 melanoma.
Experiment [7] concerns UACC-62 melanoma.
Experiment [8] relates to LOX IMVI melanoma.
Experiment [9] deals with SK-MEL-28 melanoma.
The test system of experiment [10] is SK-MEL-2 melanoma.
The subject of experiment [11] is SN12C renal.
In experiment [12] the test system is UO-31 renal.
In experiment [13] the test system is TK-10 renal.
For experiment [14], the system named is ACHN renal.
In experiment [15] the test system is CAKI-1 renal.
The subject of experiment [16] is A498 renal.
Experiment [17] deals with CCRF-CEM leukemia.
For experiment [18], the system named is MOLT-4 leukemia.
In experiment [19] the test system is EKVX NSCLC.

In the case of `COc1cccc(-c2ccc3c(c2)C2CCN(Cc4ccccc4)C3C2)c1` (stereo not given), the growth in experiment [1] was 57.8%; in experiment [2], 36.5%; in experiment [3] it was 77%; in [4], 90.4%; in [5], 66.5%; in experiment [6], 99.4%. Further, the growth in experiment [7] was 83.6%; in experiment [8], 85.5%; in [9], 85.7%; in [10], 61.5%; in experiment [11], 90.4%; in experiment [12] it was 51.6%. Further, the growth in experiment [13] was 92.4%; in experiment [14], 93.2%; in experiment [15] it was 78.4%; in experiment [16] it was 65%; in [17], 63.8%; in experiment [18] it was 68.8%.
Regarding `CC(=O)Nc1ccc(Sc2ccc([N+](=O)[O-])o2)cc1`, the growth was 2.17% (active) in [1]; 26.4% in experiment [2]; 58.3% in experiment [3]; 118% in [4]; 58.9% in experiment [5]; 59.5% in experiment [6]. In addition, the growth in experiment [8] is 5.12% (active); in experiment [9] it was -8.34% (active); in experiment [19] it was 76.4%; in experiment [11] it was 54.2%; in experiment [12] it was 24.2%; in experiment [13], 64.9%. Also, the growth is -28.1% (active) in experiment [14], 120% in experiment [16] and 33.2% in experiment [18].
As to `CSc1ccc(OC(C)=O)cc1C`, the growth in experiment [1] is 95%; in experiment [2], 104%; in [3], 94.3%; in [4], 109%; in [5] it was 96.6%; in experiment [6], 98.8%. Moreover, the growth in experiment [7] was 98.1%; in [8], 95.5%; in experiment [9], 110%; in experiment [11] it was 104%; in [12] it was 77.2%; in [13], 91.1%. For the same compound, the growth in experiment [14] is 98%; in [15], 96.4%; in experiment [16] it was 86.3%; in experiment [17], 88.5%; in [18], 89.6%.
In the case of `Cn1c2c(cc(S(=O)(=O)c3ccccc3)c1=O)CCc1c-2cnn1-c1cccc(Cl)c1`, the growth in [1] was 96.7%; in experiment [2] it was 91.3%; in experiment [3], 76.4%; in [4] it was 97%; in experiment [5], 83.1%; in [6] it was 83.3%. Also, the growth was 84.6% in experiment [7]; 93.4% in [8]; 94.7% in experiment [9]; 107% in [10]; 90.3% in experiment [11]; -84.5% (active) in [12]. Also, the growth is 86.5% in [13]; -87.9% (active) in experiment [14]; -58% (active) in experiment [15]; 71.4% in experiment [16]; 90.9% in experiment [17]; 86.2% in [18].
For the compound `CCN(c1ccc(C(=O)N2CCN(c3ccccc3)CC2)cc1)S(C)(=O)=O`, the growth in [1] is 104%; in [2] it was 97.7%; in [3], 64.1%; in [4], 100%; in experiment [5], 101%; in experiment [6], 99.6%. Also, the growth was 105% in experiment [7]; 100% in experiment [8]; 108% in experiment [9]; 100% in [10]; 90.2% in [12]; 88.7% in experiment [13]. Further, the growth was 109% in experiment [14]; 96.3% in [15]; 87.9% in [16]; 100% in experiment [17]; 95.8% in experiment [18].
For `COc1ccc(-c2c3c(N)c4c(nc3nc3c2c(C)nn3-c2ccccc2)CCCC4)cc1`, the growth in experiment [1] was 68.2%; in [2] it was 21.1%; in experiment [3], 78.6%; in experiment [4] it was 103%; in experiment [5], 64.9%; in [6], 90.9%. The growth in experiment [7] was 92.9%; in [8], 92.6%; in [9], 96.9%; in experiment [10], 101%; in experiment [11], 93.4%; in experiment [12] it was 68.9%. For the same compound, the growth in experiment [13] is 86.8%; in experiment [14], 77.4%; in experiment [15], 83.9%; in experiment [16] it was 78.7%; in experiment [18], 23.6%.
As to `Cn1c(=O)c(S(=O)(=O)c2ccccc2)cc2ccc3c(cnn3-c3ccc(Cl)cc3)c21`, the growth is 73% in experiment [1]; 79.2% in [2]; 38.9% in experiment [3]; 90.1% in experiment [4]; 79.9% in experiment [5]; 84.6% in experiment [6]. For the same compound, the growth was 89.1% in [7]; 78.9% in experiment [8]; 84.6% in [9]; 87.2% in experiment [10]; 52.2% in experiment [12]; 81.5% in experiment [13]. Besides, the growth is 58.2% in experiment [14]; 82.8% in experiment [15]; 53.5% in experiment [16]; 95.8% in experiment [17]; 94.8% in experiment [18].
Regarding `CCOc1ccc(-c2cnnn2-c2nonc2-n2cccc2)cc1`, the growth was 22.6% in [1]; 1.88% (active) in experiment [2]; 5.23% (active) in experiment [3]; 37% in experiment [4]; 30.4% in experiment [5]; 24.7% in experiment [6]. Also, the growth is 35.6% in [7]; 33.1% in experiment [8]; 37.5% in [9]; 60.9% in experiment [19]; 29.8% in experiment [12]; 45.3% in [13]. In addition, the growth in experiment [14] is 47.3%; in experiment [15] it was 46.4%; in experiment [16] it was 18.7%; in [18] it was 8.83% (active).
